Experimental data taken from PubChem BioAssay AID588493 (Sanford-Burnham Center for Chemical Genomics, 2011).
Out of some 360,000 compounds screened, about 2,100 (0.58%) were called active. The sample holds actives, similar compounds and a random draw of the others, so the mix is not that of the screen. Unmarked numbers belong to inactive results.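 How the source made its calls: active means inhibition at 20 µM, scaled to each plate's controls, above about 33% (limit read from the data); inactive means the rest.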

target: 26S proteasome non-ATPase regulatory subunit 14 (Homo sapiens) (UniProt O00487); assay: inhibition of 26S proteasome subunit Rpn11 – biochemical, fluorescence polarization, uHTS, primary screen (AID 588493); details: human 26S proteasome, Ub4-pepOG fluorescence polarization; at 20 µM; active compounds read high; 20S core pre-blocked with epoxomicin
Sequence (O00487 whole entry, looked up): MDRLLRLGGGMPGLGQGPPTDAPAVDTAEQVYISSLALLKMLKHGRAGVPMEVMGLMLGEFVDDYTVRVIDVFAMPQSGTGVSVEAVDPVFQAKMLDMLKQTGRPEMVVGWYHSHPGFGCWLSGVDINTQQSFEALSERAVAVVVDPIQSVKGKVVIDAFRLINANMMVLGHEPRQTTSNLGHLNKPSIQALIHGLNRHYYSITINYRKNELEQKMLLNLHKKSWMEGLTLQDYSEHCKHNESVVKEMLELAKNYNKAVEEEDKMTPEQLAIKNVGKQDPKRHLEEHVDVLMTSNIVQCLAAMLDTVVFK

SMILES	inhibition
COc1cccc(NC(=O)C(C)Oc2ccccc2)c1 (configuration not stated)	112% (active)
CCC(C)N1CC(=O)N2Cc3[nH]c4ccccc4c3C[C@H]2C1=O (some centres not stated)	7.3%
Cc1nnc(SCc2nc3ccccc3nc2C)s1	-1.4%
COc1ccc(CNC(=O)C(C)n2nc(C)c3c(C)n(-c4ccccc4)nc3c2=O)c(OC)c1 (configuration not stated)	0%
CC1C(=O)N(Cc2cn(Cc3ccco3)nn2)CCS(=O)(=O)N1Cc1ccc(-c2cccc(CO)c2)cc1 (configuration not stated)	4.5%
O=C(NCc1ccco1)C1CCCN(S(=O)(=O)c2ccccc2)C1 (configuration not stated)	-4.7%
Cc1cccc(N(C(=O)c2sc(C)nc2C)C(C(=O)NCC2CCCO2)c2ccccc2)c1 (configuration not stated)	-7.9%
Cc1ccc(N=Cc2c(O)cc(C)oc2=O)c(C)c1	40.7% (active)
C=CCn1c(=S)[nH]c2scc(-c3ccco3)c2c1=O	48.1% (active)
Cc1cc(/C=N/Nc2ccc([N+](=O)[O-])cn2)c(C)n1-c1cccc(C(=O)O)c1	49% (active)
Cc1ccc(CSCC2Nc3ccc(C(=O)N4CCN(c5ccc(F)cc5)CC4)cc3NC2=O)cc1 (configuration not stated)	109% (active)
COCC(=O)N1CCCC(C(=O)c2ccc(C(F)(F)F)cc2)C1 (configuration not stated)	-0.9%
O=C(N/N=C/c1cccc(Br)c1)c1ccc(N2CCCC2=O)cc1	49.1% (active)
Cc1ccc(S(=O)(=O)N2[C@@H](c3ccc(Br)cc3)C(C(=O)O)=C[C@H]2CC2CCCC2)cc1	14.1%
COc1cccc(CNC(=O)C2CCN(S(=O)(=O)c3cccc4cccnc34)CC2)c1	7.6%
COc1ccc(N(CCC(=O)NCCc2ccccc2)S(=O)(=O)c2ccc(C)cc2C)cc1	3.7%
C=CC1=C(C(=O)O)N2C(=O)[C@@H](NC(=O)/C(=N\OCC(=O)O)c3csc(N)n3)[C@H]2SC1	-0.3%
O=C(OCc1cc(Cl)ccc1OC(F)F)c1cccnc1	9.5%
CCCCN(C=O)c1c(CC)nc2c(OCCC3CCCCC3)cccn12	3.8%
O=C(CN1CCCC1)Nc1sc2c(c1C(=O)Nc1ccccc1)CCCC2	-13.4%
CC(=O)N1c2ccccc2N(Cc2ccc([N+](=O)[O-])cc2)C(=O)C1(C)C	-1.8%
O=C(CNC(=O)c1cccnc1)N/N=C/c1cc(Br)c(O)c(Br)c1	-14.1%
CCCCc1ccc(NC(=O)CN2C(=O)NC(Cc3ccccc3)C2=O)cc1 (configuration not stated)	-0.4%

SMILES	inhibition
Cn1c2ccc(F)cc2c2nnc(NN)nc21	5.1%
Cc1ccc(S(=O)(=O)N2CCCC2C(=O)OCc2nc3sc(C)c(C)c3c(=O)[nH]2)cc1 (configuration not stated)	-0.8%
COc1cccc(-c2nn(-c3ccccc3)cc2/C=C(\C#N)C(=O)NCCCn2ccnc2)c1	56% (active)
O=C(Nc1cccc(Cl)c1)c1cc(S(=O)(=O)N2CCCCC2)c[nH]1	3.9%
O=C(COc1cccc(F)c1)Oc1ccc(C(=O)c2ccccc2)cc1	43% (active)
O=C(N/N=C\c1cccc(Br)c1)c1ccccc1-n1cccc1	23.2%
CCC(C)C(CO)NC(=O)/C=C/[C@H]1O[C@@H](n2cnc3c(NC(=O)c4ccccc4)ncnc32)[C@H](O)[C@@H]1O (some centres not stated)	-5.5%
C/C(=N/Nc1nc(-c2ccccc2)c(CC(=O)O)s1)c1ccccc1	57.8% (active)
COc1ccc2[nH]c(=O)c(CNc3ccc(C)c(C)c3)cc2c1	-2.9%
CCOC(=O)c1cc(-c2sc(NC(=O)c3ccccc3)nc2C)n(Cc2ccccc2)n1	5.8%
CSc1ncnc2c1ncn2CCCNCC(C)c1ccccc1 (configuration not stated)	-1.5%
Cc1cc(N)n2nc(-c3ccc(C(C)(C)C)cc3)cc2n1	8.7%
CCOc1ccc(NC(=O)c2ccc(NC(=O)COC(=O)c3ccc(NC(=O)CC#N)cc3)cc2)cc1	128% (active)
O=C(NCc1ccccc1Cl)C1CCN(S(=O)(=O)c2cccc3nonc23)CC1	4.7%
O=C(CCS(=O)(=O)c1ccc(Br)cc1)NCCc1ccc(Cl)cc1	-2.9%
CCc1noc(C)c1C(=O)N1CCN(S(=O)(=O)c2cccc(C(F)(F)F)c2)CC1	0%
COc1cccc(NC(=O)C2(C)CCN2C(=O)CCC2CCCC2)c1 (configuration not stated)	-22.2%
CCOC(=O)C1(Cc2cccc(OC)c2)CCCN(C(=O)CCSC)C1 (configuration not stated)	5.4%
Cc1cccc(OCC(=O)NCCNC(=O)c2cccnc2)c1	2.9%
COc1cccc(CN2C(=O)CCC2(C)C(=O)NC2CCCCCC2)c1 (configuration not stated)	3.5%
CCCNC(=O)C1(C)CCN(C(=O)c2ccccc2OC(F)(F)F)C1 (configuration not stated)	-2.7%
CCC[C@@H]1C[C@@]1(CCC)[C@@H](NC(=O)c1ccccc1)c1ccc(C(=O)OC)cc1	-3.6%
Cc1cc(/C=N/NC(=O)CC2(C)OCCO2)c(C)n1-c1ccc(Cl)c(Cl)c1	4.1%

SMILES	inhibition
Cc1ccc(Cc2c(-c3ccco3)nc3ccc(Cl)cn23)cc1	18.2%
CCOC(=O)C(=O)Nc1nc(-c2ccccc2)c(CC)s1	3.6%
CC(=O)Oc1cc2c(C(=O)NCCN3CCOCC3)c(C)oc2c2ccccc12	-0.1%
Cc1cc(C)c2cc(CN(Cc3cccs3)Cc3nnnn3CC3CCCO3)c(=O)[nH]c2c1 (configuration not stated)	-19.3%
CCN(CC)CCn1c2c(c(SCC(=O)Nc3ccc(C(C)C)cc3)nc1=O)CCC2	0.3%
CCOc1cc(NC(=O)c2ccccc2C(=O)O)c(OCC)cc1NC(=O)c1ccccc1F	1.8%
COc1ccc(NC(=O)c2cn(-c3ccccc3)nc2SC)cc1	4.3%
CCCCc1nc(NCCN)c(C#N)c2c1CSC(C)(C)C2	0.8%
CCOc1ccc(C(=O)Nc2ccc(S(=O)(=O)NCC3CCCO3)cc2)cc1OCC (configuration not stated)	-3.2%
Cc1cccc(OCc2nnc(SCn3nnc4ccccc4c3=O)o2)c1	6.8%
COc1cc(=O)[nH]c(=O)n1C(=O)Cc1ccccc1	2.2%
CCc1ccc(-c2cc(C(=O)NCc3ccco3)c3ccccc3n2)s1	40.1% (active)
O=C(Nc1cc(Br)ccc1F)c1nc[nH]c1C(=O)NCc1ccccc1	-6.2%
CCOC(=O)c1cc(C(C)C)sc1NC(=O)COC(=O)c1nccnc1N	16.7%
CN(C)CCOC1c2ccccc2-c2ccccc21	95.3% (active)
CCN(CC(=O)NCc1cccs1)S(=O)(=O)c1ccc(NC(C)=O)cc1	-1.7%
CC(=O)O[C@H]1c2ccccc2-c2ccccc2[C@@H]1OC(C)=O	-2.7%
CCC(=C/c1sc2ccc3ccccc3c2[n+]1C)/C=C1\Sc2ccc3ccccc3c2N1C	70% (active)
COC(=O)c1ccc(CNC(=O)c2ccc3oc(C(C)C)nc3c2)cc1	-13.2%
COc1cccc(Nc2nnc(SCC(=O)N3CC(=O)Nc4ccccc43)s2)c1	0.5%
CC(=O)c1sc(N/N=C/c2ccc(C(C)C)cc2)nc1C	42.3% (active)
O=C(O)CCCCOn1ccnc1	-5.3%
Cc1c(NC(=O)CSc2nnc(-c3cccnc3)n2N)c(=O)n(-c2ccccc2)n1C	0%

SMILES	inhibition
CCOc1ccc2nc(C(=O)N3CCCC(C)C3)sc2c1 (configuration not stated)	-2.7%
CCc1ccc(NC(=O)CS(=O)CC(=O)N2CCN(c3ccccc3F)CC2)cc1 (configuration not stated)	0.4%
Cc1nc(N)sc1N=Nc1c(C)n(C)n(-c2ccccc2)c1=O	8.3%
CC(C)Oc1ccc(S(=O)(=O)N2CCOCC2)cc1NC(=O)C1CCCC1	2.4%
CCN1CCCC1CNC(=O)c1cc2c(=O)n(C)c3ccccc3c2n1C (configuration not stated)	66.2% (active)
CCNC(=S)Nc1ccc2c(c1)c(=O)n(C)n2Cc1ccc(Cl)cc1	8.6%
O=C1CSC(=S)N1/N=C/c1ccc(O)c([N+](=O)[O-])c1	48.1% (active)
Cc1ccc(OCCCC(=O)Nc2ccc(N3CCOCC3)cc2)cc1	1.7%
COc1ccc(Cc2cc(-c3ccc(F)cc3)n[nH]c2=O)cc1	-2%
CCCNC(=O)CCn1nc(-c2ccccc2)c2ccccc2c1=O	-1.2%
COc1ccccc1OCCn1c(SCC(N)=O)nc2ccccc21	-6.3%
COc1cccc(/C=N/NC(=O)c2[nH]nc3c2CCc2ccccc2-3)c1O	52.1% (active)
CC1CCC2(CC1)NC(=O)N(CC(=O)NCc1ccco1)C2=O (configuration not stated)	7.9%
O=C(Oc1ccccc1C(=S)N1CCCCC1)c1cc([N+](=O)[O-])cc([N+](=O)[O-])c1	1.8%
Cc1cc2c(cc1C)N1C(=O)c3cc4ccccc4cc3NC(=O)C1C(=O)N2 (configuration not stated)	7%
Cc1c(NC(=O)CSc2cccc3cccnc23)c(=O)n(-c2ccccc2)n1C	48.6% (active)
COc1cccc2c1OCC1COc3c(c(=O)n(C)c(=O)n3C)C21 (configuration not stated)	-1.5%
Cc1ccc(N=Cc2c(O)n(-c3nccs3)c(=O)c3ccccc23)c(C)c1	-26.4%
Cc1nc2ccccc2nc(=O)c1NNc1ccc([N+](=O)[O-])cc1	43.9% (active)
CC(C)=CCN1CCN(CCCc2ccccc2)CC1CCO (configuration not stated)	-5%
COC(=O)CCSc1cc([N+](=O)[O-])cc2c1c(C1OCCS1)nn2-c1ccccc1 (configuration not stated)	14%
CCCCN(C(=O)c1ccc(C)o1)c1c(N)n(CCCC)c(=O)[nH]c1=O	-3.8%
COc1ccc(NC(=O)C(CC(C)C)NS(=O)(=O)c2ccc3c(c2)CCN3C(C)=O)cc1OC (configuration not stated)	6.4%
